Test results published in PubChem BioAssay.

Legend:
[1] = tested on: Human papillomavirus type 1a protein E7 (residues 44-93); assay: HPV1a E7 fragment binders on microarrays, primary screen, biochemical, small-molecule microarray, residues 44-93, 635 nm fluorescence (AID 1108); settings: small-molecule microarray binding, fluorescence 635 nm; higher = more signal;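 also: E7 fragment applied at 1 µg/mL in TBST for 1 h at 4 C; score combines spot fluorescence with its signal to noise ratio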
[2] = modulators of HCV replicon luciferase signal, primary screen, HCV replication inhibitor project, Huh7 cells, luciferase reporter (AID 1109); settings: 48 h, higher = more signal;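 also: huh7 hepatoma cells harbouring a luciferase neomycin HCV replicon reporter; luciferase luminescence as measure of HCV replicon replication; test concentration not given here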
[3] = target: Left-right determination factor 2 (Homo sapiens) (UniProt O00292); assay: LEFTY2 binders on small-molecule microarrays, primary screen, biochemical, small-molecule microarray, 635 nm fluorescence scan (AID 1110); settings: LEFTY2 binding, higher = more signal
Chain of Left-right determination factor 2 (Homo sapiens) (O00292 whole entry, looked up): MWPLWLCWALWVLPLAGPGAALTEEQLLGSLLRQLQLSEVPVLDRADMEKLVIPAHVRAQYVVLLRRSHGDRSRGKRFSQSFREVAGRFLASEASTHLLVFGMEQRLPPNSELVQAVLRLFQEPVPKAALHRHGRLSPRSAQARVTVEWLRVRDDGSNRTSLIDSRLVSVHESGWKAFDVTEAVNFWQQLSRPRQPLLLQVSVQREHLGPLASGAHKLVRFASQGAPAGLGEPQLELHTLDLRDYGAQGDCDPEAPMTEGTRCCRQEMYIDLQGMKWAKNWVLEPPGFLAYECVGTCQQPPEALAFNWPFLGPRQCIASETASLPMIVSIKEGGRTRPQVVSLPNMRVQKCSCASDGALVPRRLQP

[4] = target: Calmodulin-1 (Homo sapiens) (UniProt P0DP23); assay: CALM1 binders on microarrays, EGTA buffer, profiling panel, biochemical, small-molecule microarray, Cy5-labelled CALM1 (AID 1111); settings: Cy5-CALM1 binding fluorescence, higher = more signal;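 also: labelled calmodulin applied in Tris saline Tween buffer holding calcium plus EGTA and DTT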
[5] = target: Calmodulin-1 (Homo sapiens) (UniProt P0DP23); assay: calcium-bound CALM1 binders on microarrays, profiling panel, artefact control for SMM control-protein annotation, biochemical, small-molecule microarray, Cy5-labelled CALM1, plus calcium (AID 1112); settings: Cy5-CALM1 binding fluorescence, higher = more signal;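 also: score merges spot fluorescence with signal to noise from triplicate slides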
[6] = small-molecule microarray binders of probe aWnt5a, primary screen, biochemical, biotinylated probe, 635/667 nm fluorescence (AID 1113); settings: higher = more signal;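 also: score merges 667 nm fluorescence intensity with signal-to-noise per printed feature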
[7] = small-molecule microarray binders of probe aShh, primary screen, biochemical, biotinylated probe, 635/667 nm fluorescence (AID 1114); settings: higher = more signal;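 also: probe is biotin-labelled aShh protein from a stem cell growth factor screen; measures binding of labelled protein to compounds printed on the slide; score merges feature fluorescence at 667 nm with signal-to-noise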
[8] = small-molecule microarray binders of probe aNog, primary screen, biochemical, biotinylated probe, 635/667 nm fluorescence (AID 1115); settings: higher = more signal;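 also: probe is biotinylated aNog protein used at 0.15 µg/mL for 1 h at 4 C; z-score combines 667 nm fluorescence of each spot with its signal to noise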
[9] = target: Torsin-1A-interacting protein 1 (Homo sapiens) (UniProt Q5JTV8); assay: LAP1 binders from COS7 cell lysate, primary screen, small-molecule microarray, 635/667 nm fluorescence (AID 1116); settings: COS7-hLAP1 lysate binding, 635 nm fluorescence, higher = more signal
Chain of Torsin-1A-interacting protein 1 (Homo sapiens) (Q5JTV8 whole entry, looked up): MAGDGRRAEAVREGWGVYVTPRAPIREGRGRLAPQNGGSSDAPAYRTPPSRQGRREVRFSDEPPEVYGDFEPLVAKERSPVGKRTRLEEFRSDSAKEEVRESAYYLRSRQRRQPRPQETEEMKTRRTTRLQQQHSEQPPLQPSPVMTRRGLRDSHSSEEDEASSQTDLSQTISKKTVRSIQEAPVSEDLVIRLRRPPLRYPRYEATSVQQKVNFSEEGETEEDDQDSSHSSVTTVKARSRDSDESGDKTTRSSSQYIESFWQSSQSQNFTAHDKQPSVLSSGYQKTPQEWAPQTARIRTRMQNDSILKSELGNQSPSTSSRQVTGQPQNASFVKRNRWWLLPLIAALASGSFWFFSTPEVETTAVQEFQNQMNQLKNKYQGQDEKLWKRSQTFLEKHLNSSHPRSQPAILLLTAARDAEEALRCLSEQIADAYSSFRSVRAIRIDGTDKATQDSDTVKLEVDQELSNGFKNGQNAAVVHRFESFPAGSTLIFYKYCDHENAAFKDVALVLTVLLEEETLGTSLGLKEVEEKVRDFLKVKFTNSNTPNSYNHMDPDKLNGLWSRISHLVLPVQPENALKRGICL

[10] = target: Alpha-bungarotoxin (Bungarus multicinctus) (UniProt P60615); assay: alpha-bungarotoxin binders on microarray, profiling panel, artefact control for SMM control protein annotation, biochemical, small-molecule microarray, Alexa647 label, 635/667 nm fluorescence (AID 1117); settings: alpha-BTX-A647 binding fluorescence, higher = more signal
Chain of Alpha-bungarotoxin (Bungarus multicinctus) (P60615 whole entry, looked up): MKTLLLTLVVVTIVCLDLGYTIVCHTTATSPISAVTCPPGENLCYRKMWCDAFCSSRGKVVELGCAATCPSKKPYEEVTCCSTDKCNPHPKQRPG

Compound | composite z-score [1] | z-score [2] | composite z-score [3] | composite z-score [4] | composite z-score [5] | composite z-score [6] | composite z-score [7] | composite z-score [8] | composite z-score [9] | composite z-score [10]
COc1ccc(C(O)C2C=CC3C(=O)N(c4ccccc4)C(=O)C3N2Nc2ccc(C(C)C)cc2)cc1OCc1ccccc1 (stereo not given) | 0.473 | -0.264 | 0.346 | 2.13 | 0.682 | 0.145 | -0.0375 | 0.299 | 0.598 | 2.07
CC(=O)N1Cc2ccccc2C[C@@]2(COC(c3ccc(OCCCO)cc3)=N2)C1=O | 0.612 | -1.62 | 0.827 | 1.79 | 0.845 | 0.0587 | 0.412 | 0.114 | 1.7 | 1.88
CCCCc1cn(C[C@H](Cc2ccccc2)NC(=O)N[C@H](CO)CCc2oc(C(C)=O)c(C(=O)OC)c2C(=O)OC)nn1 | 1.39 | -0.639 | 1.26 | 0.451 | -0.693 | -0.0045 | 0.184 | -0.0965 | 0.644 | 0.463
CCCCN1CC=CC23O[C@@H]4/C=C\CCC(C)OC(=O)C4[C@H]2C(=O)N(CCCCCO)[C@@H]3C1=O (stereo not given in full) | 0.15 | -0.275 | -1.39 | -0.78 | 0.0481 | -0.191 | -0.214 | -0.21 | 1.27 | -1.14
C=C(CCCC)C(=O)CC[C@@H](OC(=O)c1cccnc1)c1ccc(CO)o1 | 0.94 | -1.39 | 0.654 | 0.916 | -1.3 | 0.0003 | -0.0035 | -0.0333 | 0.387 | 0.781
CC(C)C[C@@H]1NC(=O)[C@H]2C[C@@H](C(=O)NCCCCCCN)[C@@H](c3ccc(O)cc3)N2C1=O | 0.302 | 0.742 | 0.057 | 0.143 | 0.307 | 0.055 | -0.214 | 0.103 | 1.13 | 0.585
CCCCCC1=C2CNC(CCC)(C(=O)OC)C=C2C(C)C1=O (stereo not given) | 0.514 | -0.183 | -0.477 | 1.42 | 1.27 | -0.0125 | 0.811 | 1.66 | 0.997 | 0.334
C=CC[C@@]1(C(=O)NCc2ccccc2)N=C(c2ccc(OCCCO)cc2)O[C@@H]1c1ccccc1N=[N+]=[N-] | 1.25 | -0.874 | -0.258 | 1.17 | 0.399 | 0.0839 | 0.171 | 1.74 | 1.44 | 1.82
COc1ccc(C(=O)Nc2ccc(CN3C(=O)[C@@]4(O[C@@H](CC(=O)N5CCC[C@H]5CO)[C@H]([Si](C)(C)c5ccc(OC)cc5)[C@H]4C)c4ccccc43)cc2)cc1 | 0.825 | -2.19 | 1.13 | 0.11 | -0.654 | -0.0643 | 0.0639 | -0.0503 | 1.01 | 1.12
CN1C(=O)C2C=CC(C(O)c3cc(C(F)(F)F)cc(C(F)(F)F)c3)N(N3CCCCC3)C2C1=O (stereo not given) | 1.24 | -0.353 | -0.599 | 1.34 | 0.769 | 0.0775 | 0.42 | 1.15 | 0.287 | 0.49
COc1ccc([Si](C)(C)[C@H]2[C@H](CC(=O)N3CCC[C@H]3CO)O[C@@]3(C(=O)N(Cc4cccc(N5C(=O)c6cccc7cccc5c67)c4)c4ccccc43)[C@@H]2C)cc1 | 1.34 | -3.12 | 0.758 | 0.681 | -0.0975 | 0.0775 | -0.196 | 1.02 | 0.582 | 1.56
